# Experimental data taken from the supplement of paper PMC9262897, “Low-cost anti-mycobacterial drug discovery using engineered E. coli” (Nature Communications, 2022).
# Where a name gives a salt, the structure may show the parent alone. ± gives the standard deviation of the averaged measurements.
# Legend:
# Test in all cases: growth (OD600 after 10 h); higher = more growth (less inhibition)
# [1] = test system: E. coli TESEC Alr+ wild-type control; conditions: compound 0.1 mM; raw OD600 reference: median of DMSO wells 0.241, cell-free background 0.041
# Method: (§1)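 TESEC Mtb Alr E. coli, or the Alr+ wild-type control, in 384-well plates with Prestwick library compounds at 0.1 mM and 1% DMSO, across arabinose induction levels of 1E3 to 1E7 nM. Growth is read as OD600 after 10 h at 37 °C in triplicate biological replicates.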
# E. coli TESEC Mtb Alr [2] = conditions: compound 0.1 mM
# Method: as §1
# E. coli TESEC Mtb Asd = conditions: compound 0.1 mM
# Method: (§2)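 TESEC E. coli strains in which the native enzyme is deleted and replaced by arabinose-inducible Mtb Asd, DapB, CysH or TrpD, each grown in its selective medium. Strains were screened against the Prestwick library at 0.1 mM and 1% DMSO in 384-well format at low and high arabinose induction. Growth is read as OD600 after 10 h in triplicate.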
# E. coli TESEC Mtb DapB = conditions: compound 0.1 mM
# Method: as §2
# E. coli TESEC Mtb Alr [3] = conditions: compound 0.1 mM; remark: listed apart in the source
# Method: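 TESEC Mtb Alr E. coli (ΔaraC ΔtolC ΔentC Δalr ΔdadX, arabinose-inducible Mtb Alr) or the Alr+ wild-type control strain, grown in defined M9-fructose medium without D-alanine in 96-well plates with Prestwick library compounds at 0.1 mM and 1% DMSO. Low Alr induction is 0.1 µM arabinose and high induction is 10 mM arabinose.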
# [4] = arabinose 1000 nM, raw OD600 reference: median of DMSO wells 0.294, cell-free background 0.041
# [5] = arabinose 10000 nM, raw OD600 reference: median of DMSO wells 0.264, cell-free background 0.041
# [6] = arabinose 100000 nM, raw OD600 reference: median of DMSO wells 0.201, cell-free background 0.041
# [7] = arabinose 1000000 nM, raw OD600 reference: median of DMSO wells 0.193, cell-free background 0.041
# [8] = arabinose 10000000 nM, raw OD600 reference: median of DMSO wells 0.146, cell-free background 0.041
# [9] = arabinose induction (level): High, raw OD600 reference: median of DMSO wells 0.331, cell-free background 0.041
# [10] = arabinose induction (level): Low, raw OD600 reference: median of DMSO wells 0.417, cell-free background 0.041
# [11] = arabinose induction (level): High, raw OD600 reference: median of DMSO wells […], cell-free background 0.041
# [12] = arabinose induction (level): Low, raw OD600 reference: median of DMSO wells 0.227, cell-free background 0.041
# [13] = arabinose 100 nM, raw OD600 reference: median of DMSO wells 0.413, cell-free background 0.052
# [14] = arabinose 10000000 nM, raw OD600 reference: median of DMSO wells […], cell-free background 0.052
SMILES,growth [1],growth (E. coli TESEC Mtb Alr [2]; [4]),growth (E. coli TESEC Mtb Alr [2]; [5]),growth (E. coli TESEC Mtb Alr [2]; [6]),growth (E. coli TESEC Mtb Alr [2]; [7]),growth (E. coli TESEC Mtb Alr [2]; [8]),growth (E. coli TESEC Mtb Asd; [9]),growth (E. coli TESEC Mtb Asd; [10]),growth (E. coli TESEC Mtb DapB; [11]),growth (E. coli TESEC Mtb DapB; [12]),growth (E. coli TESEC Mtb Alr [3]; [13]),growth (E. coli TESEC Mtb Alr [3]; [14])
CN[C@@H]1[C@@H](O[C@H]2O[C@H](CO)[C@@H](N)[C@H](O)[C@H]2O)OC2C[C@@H](N)[C@@H](O[C@H]3[C@H](O)[C@@H](O)[C@H](N)C[C@@H]3N)OC2[C@@H]1O (some centres undefined) [Apramycin],0.0408 ± 0.00099,0.045 ± 0.0037,0.03913 ± 0.00032,0.0442 ± 0.00091,0.0395 ± 0.0018,0.05653 ± 0.00029,0.0487 ± 0.0014,0.0476 ± 0.0012,0.0527 ± 0.0023,0.048 ± 0.0016,0.0841 ± 0.008,0.133 ± 0.069
Clc1ccc(C(Cn2ccnc2)OCc2ccsc2Cl)c(Cl)c1 (centres undefined) [Tioconazole],0.04147 ± 0.00032,0.0412 ± 0.0011,0.0461 ± 0.00071,0.04173 ± 0.00029,0.0443 ± 0.00052,0.04223 ± 0.00035,0.0476 ± 0.0011,0.0482 ± 0.0016,0.0486 ± 0.00086,0.0575 ± 0.017,0.0561 ± 0.0097,0.051 ± 0.00017
CC(=O)S[C@@H]1CC2=CC(=O)CC[C@]2(C)[C@H]2CC[C@@]3(C)[C@@H](CC[C@@]34CCC(=O)O4)[C@H]12 [Spironolactone],0.121 ± 0.0068,0.0986 ± 0.051,0.0753 ± 0.0019,0.0921 ± 0.027,0.06897 ± 0.00051,0.112 ± 0.0019,0.167 ± 0.021,0.313 ± 0.041,0.1363 ± 0.001,0.178 ± 0.018,0.389 ± 0.026,0.0959 ± 0.016
CCCCc1oc2ccccc2c1C(=O)c1cc(I)c(OCCN(CC)CC)c(I)c1 [Amiodarone hydrochloride],0.263 ± 0.01,0.325 ± 0.0083,0.324 ± 0.0065,0.193 ± 0.0069,0.177 ± 0.0065,0.153 ± 0.0059,0.284 ± 0.017,0.338 ± 0.033,0.185 ± 0.0075,0.227 ± 0.0068,0.424 ± 0.057,0.316 ± 0.044
Cc1nc2n(c(=O)c1CCN1CCC(c3noc4cc(F)ccc34)CC1)CCCC2 [Risperidone],0.237 ± 0.0077,0.305 ± 0.007,0.269 ± 0.014,0.175 ± 0.016,0.18 ± 0.0097,0.146 ± 0.0055,0.183 ± 0.032,0.315 ± 0.073,0.201 ± 0.024,0.261 ± 0.019,0.397 ± 0.014,0.305 ± 0.023
Cc1c(OCC(F)(F)F)ccnc1C[S+]([O-])c1nc2ccccc2[nH]1 (centres undefined) [Lansoprazole],0.131 ± 0.0017,0.164 ± 0.0045,0.242 ± 0.01,0.132 ± 0.0025,0.094 ± 0.0041,0.14 ± 0.0041,0.236 ± 0.024,0.191 ± 0.0085,0.175 ± 0.0097,0.203 ± 0.02,0.363 ± 0.035,0.163 ± 0.025
C=CC1=C(C(=O)O)N2C(=O)[C@@H](NC(=O)/C(=N\O)c3csc(N)n3)[C@H]2SC1 [Cefdinir],0.0391 ± 0.00064,0.0401 ± 0.0026,0.0401 ± 0.00087,0.038 ± 0.0008,0.0415 ± 0.0031,0.0408 ± 0.0009,0.0771 ± 0.0071,0.0475 ± 0.00091,0.0548 ± 0.003,0.0595 ± 0.015,0.0463 ± 0.00075,0.0569 ± 0.0017
CC[C@H]1OC(=O)[C@H](C)[C@@H](O[C@H]2C[C@@](C)(OC)[C@@H](O)[C@H](C)O2)[C@H](C)[C@@H](O[C@@H]2O[C@H](C)C[C@H](N(C)C)[C@H]2O)[C@](C)(O)C[C@@H](C)[C@@H]2N[C@@H](COCCOC)O[C@H]([C@H]2C)[C@]1(C)O [Dirithromycin],0.0424 ± 0.0002,0.04193 ± 0.00015,0.03907 ± 0.00012,0.044 ± 0.00057,0.0396 ± 0.0001,0.0428 ± 0.0002,0.057 ± 0.0029,0.054 ± 0.0053,0.0519 ± 0.0012,0.052 ± 0.00061,0.0635 ± 0.0042,0.0507 ± 0.00036
C=C1c2cccc(O)c2C(O)=C2C(=O)[C@]3(O)C(O)=C(C(N)=O)C(=O)[C@@H](N(C)C)[C@@H]3[C@@H](O)[C@H]12 [Methacycline hydrochloride],0.0468 ± 0.0013,0.0453 ± 0.00098,0.0468 ± 0.0019,0.0492 ± 0.0052,0.0489 ± 0.0047,0.0481 ± 0.0026,0.05743 ± 0.00057,0.0548 ± 0.0016,0.0592 ± 0.0012,0.0603 ± 0.0025,0.0587 ± 0.0009,0.066 ± 0.0023
"CC(C)NCC(O)c1ccc(O)c(O)c1 (single isomer, unassigned; (-)) [(-)-Isoproterenol hydrochloride]",0.236 ± 0.0036,0.289 ± 0.0076,0.278 ± 0.015,0.184 ± 0.02,0.199 ± 0.004,0.143 ± 0.0042,0.281 ± 0.052,0.392 ± 0.03,0.191 ± 0.014,0.23 ± 0.035,0.4345 ± 0.003,0.32 ± 0.02
"CC(C)(S)C(N)C(=O)O (racemic) [D,L-Penicillamine]",0.251 ± 0.0054,0.307 ± 0.016,0.2563 ± 0.0018,0.187 ± 0.021,0.187 ± 0.0061,0.146 ± 0.0078,0.307 ± 0.03,0.413 ± 0.018,0.18 ± 0.023,0.205 ± 0.024,0.403 ± 0.0076,0.35 ± 0.014
COc1c(O[C@@H]2O[C@H](CO)[C@@H](O)[C@H](O)[C@H]2O)cc2c(c1OC)-c1ccc(SC)c(=O)cc1[C@@H](NC(C)=O)CC2 [Thiocolchicoside],0.254 ± 0.01,0.307 ± 0.0068,0.275 ± 0.0073,0.229 ± 0.023,0.186 ± 0.0019,0.149 ± 0.0088,0.271 ± 0.091,0.291 ± 0.082,0.206 ± 0.024,0.236 ± 0.015,0.414 ± 0.011,0.35 ± 0.023
CN[C@@H]1[C@H](O[C@H]2[C@H](O[C@H]3[C@H](O)[C@@H](O)[C@H](NC(=N)N)[C@@H](O)[C@@H]3NC(=N)N)O[C@@H](C)[C@]2(O)CO)O[C@@H](CO)[C@H](O)[C@H]1O [Dihydrostreptomycin sulfate],0.041 ± 0.0011,0.0419 ± 0.0011,0.03877 ± 0.00012,0.0454 ± 0.0053,0.0395 ± 0.0004,0.0485 ± 0.0005,0.0488 ± 0.00072,0.0499 ± 0.0017,0.0489 ± 0.00049,0.0483 ± 0.00061,0.0553 ± 0.0036,0.0534 ± 0.00091
CN(C)CCC(c1ccc(Br)cc1)c1ccccn1 (centres undefined) [Brompheniramine maleate],0.218 ± 0.0069,0.293 ± 0.0063,0.264 ± 0.0057,0.209 ± 0.037,0.162 ± 0.0032,0.15 ± 0.008,0.179 ± 0.0086,0.302 ± 0.079,0.179 ± 0.01,0.253 ± 0.025,0.398 ± 0.011,0.339 ± 0.02
CCC(=O)[C@@]1(C)[C@H](C)C[C@H]2[C@@H]3CCC4=CC(=O)C=C[C@]4(C)[C@H]3[C@@H](O)C[C@@]21C [Rimexolone],0.216 ± 0.0076,0.275 ± 0.019,0.248 ± 0.0084,0.139 ± 0.005,0.148 ± 0.0067,0.132 ± 0.0029,0.203 ± 0.03,0.41 ± 0.047,0.197 ± 0.0062,0.209 ± 0.026,0.414 ± 0.019,0.365 ± 0.038
CC(=O)OCC(=O)[C@@]12N=C(C)O[C@@H]1C[C@H]1[C@@H]3CCC4=CC(=O)C=C[C@]4(C)[C@H]3[C@@H](O)C[C@@]12C [Deflazacort],0.151 ± 0.011,0.213 ± 0.009,0.256 ± 0.0029,0.193 ± 0.02,0.168 ± 0.0053,0.1533 ± 0.00035,0.323 ± 0.083,0.396 ± 0.032,0.186 ± 0.0061,0.23 ± 0.013,0.394 ± 0.0082,0.347 ± 0.0046
Nc1ccc(O)c(C(=O)O)c1 [Mesalamine],0.2446 ± 0.0018,0.287 ± 0.014,0.278 ± 0.0044,0.2 ± 0.011,0.21 ± 0.0038,0.144 ± 0.0074,0.339 ± 0.052,0.362 ± 0.061,0.195 ± 0.024,0.213 ± 0.021,0.416 ± 0.0084,0.363 ± 0.011
